Laboratory results published in PubChem BioAssay (Tox21).
Active and inactive are the calls of the source. Entries that show only a call come without a potency. Calls come from the whole dose curve; as a rule, active = well fitted curve in the direction sought with a large enough effect in the repeat runs; inconclusive = weak or mixed curves; inactive = flat fitted curve, though single readings scatter.

Assay: qHTS assay to test for compound auto fluorescence at 460 nm (blue) in HepG2 cell free culture (AID 720685)
Conditions: Cell-free culture medium, blue autofluorescence 405/460 nm; series mostly up to 91.3 µM
From the text: U.S. Tox21 Program National Center for Advancing Translational Sciences [NCATS] NIH Chemical Genomics Center [NCGC] U.S. Environmental Protection Agency [EPA] National Institutes of Environmental Health Sciences [NIEHS] National Toxicology Program [NTP] U.S. Food and Drug Administration [FDA] Tox21 Assay Overview: Compound auto fluorescence often interferes with screening of the compound library against various biological targets and signaling pathways. Some of these compounds may have fluorophoric properties. Such properties may interfere with the assay outputs resulting in false positives and/or negatives. To decrease such complications and ensure the compound activities are relevant in terms of biological response, the Tox21 10K compound library was screened for auto fluorescence. From the fluorophores used as reporter signals in our screening assays, the auto fluorescence equivalencies of compounds against three fluorophores have been evaluated: Triamterene, Fluorescein and Rose Bengal sodium for blue, green and red fluorescence, respectively. The fluorescence intensities were measured using Excitation/Emission wavelengths at 405/460nm, 485/535nm and 540/590nm for blue, green and red labels, respectively. This assay includes the blue fluorescence data.
Tox21 Assay Protocol Summary: 5 uL of culture medium (MEM containing 10% FBS) per well was dispensed into black wall/clear bottom 1536-well plates using a Multidrop Combi Dispenser (ThermoFisher Scientific, Waltham, MA). After 23 nL compound or DMSO vehicle was transferred into assay plate by a pintool work station (Kalypsys, San Diego, CA), fluorescence intensities in the assay plates were measured by an Envision (PerkinElmer, Shelton, CT) plate reader using three labels for measuring blue, green and red fluorescence at […] 460, 535 and 590nm respectively.

| Compound | Potency |
| --- | --- |
| NCCS(=O)(=O)O | inactive |
| CC1(C)OC(=O)NC1=O | inactive |
| COc1ccc(C(=O)c2ccccc2O)c(O)c1 | inactive |
| C1COCCN1 | inactive |
| Cc1ccc(/C(=C\CN2CCCC2)c2ccccn2)cc1 | inactive |
| C/C=C/C(=O)N(CC)c1ccccc1C | inactive |
| c1ccc2c(c1)[nH]c1ccccc12 | inactive |
| COC(=O)CC(=O)OC | inactive |
| O=C(O)CCCCCCCCCCCC(=O)O | inactive |
| Nc1cc([N+](=O)[O-])ccc1C(=O)O | inactive |
| O=C1OC2(c3ccccc31)c1cc(I)c(O)c(I)c1Oc1c2cc(I)c(O)c1I | inactive |
| CC1(C)NC(=O)N(c2ccc([N+](=O)[O-])c(C(F)(F)F)c2)C1=O | inactive |
| CC1(C)C(C=C(Cl)Cl)C1C(=O)OCc1cccc(Oc2ccccc2)c1 (stereo not given) | inactive |
| Nc1ccc2c(c1)C(=O)c1ccccc1C2=O | inactive |
| Brc1nc2ccccc2s1 | inactive |
| CC(=O)OC(C)C | inactive |
| CCO[Si](CCCNC(N)=O)(OCC)OCC | inactive |
| CC(=O)Nc1ccc2c(c1)Cc1cc(NC(C)=O)ccc1-2 | inactive |
| CC(C)[N+](C)(CCOC(=O)C1c2ccccc2Oc2ccccc21)C(C)C | inactive |
| O=[Se](O)O | inactive |

| Compound | Potency |
| --- | --- |
| CC1(C)O[C@@H]2C[C@H]3[C@@H]4C[C@H](F)C5=CC(=O)C=C[C@]5(C)[C@@]4(F)[C@@H](O)C[C@]3(C)[C@]2(C(=O)CO)O1 | inactive |
| C=CN1CCCC1=O | inactive |
| CC(C)(C)c1cccc(C(C)(C)C)c1O | inactive |
| C=C[C@H]1CN2CC[C@H]1C[C@@H]2[C@@H](O)c1ccnc2ccc(OC)cc12 | inactive |
| O=C(O)COCCN1CCN(C(c2ccccc2)c2ccc(Cl)cc2)CC1 (stereo not given) | inactive |
| COc1ccc(-c2coc3cc(O)cc(O)c3c2=O)cc1 | inactive |
| C=C1C[C@H]2[C@@H]3C=C(C)C4=CC(=O)CC[C@]4(C)[C@H]3CC[C@]2(C)[C@@]1(OC(C)=O)C(C)=O | inactive |
| CCCN1C=CN(C)C1 | inactive |
| CCCOCCO | inactive |
| COc1ccc2nc(N)sc2c1 | inactive |
| CC(C)(Oc1ccc(Cl)cc1)C(=O)O | inactive |
| CC(=O)Oc1c(C)c(C)c2c(c1C)CC[C@@](C)(CCC[C@H](C)CCC[C@H](C)CCCC(C)C)O2 | inactive |
| Cc1ccc(C(C)(C)C)cc1 | inactive |
| c1ccc2cc3ccccc3cc2c1 | inactive |
| CC(C)=CCO | inactive |
| CC(=O)O[C@]1(C(C)=O)CC[C@H]2[C@@H]3C=C(C)C4=CC(=O)CC[C@]4(C)[C@H]3CC[C@@]21C | inactive |
| CCCCCC=O | inactive |
| C1CN(SSN2CCOCC2)CCO1 | inactive |
| O=C(O)c1ccc(O)cc1 | inactive |
| CC(=O)[C@@]1(O)CC[C@H]2[C@@H]3C[C@H](C)C4=CC(=O)C=C[C@]4(C)[C@@]3(F)[C@@H](O)C[C@@]21C | inactive |
